Details in all cases: mRNA level, 48 h; actives raise or lower the signal
Read-out in assay [1]: Insulin-like growth factor-binding protein 1 (IGFBP1), IGFBP1 (gene 3484)
Briefly: LTEA_HepaRG_IGFBP1: Life Technologies and Expression Analysis (LTEA) Assay for Insulin-like growth factor-binding protein 1 (IGFBP1) using HepaRG (AID 2283508). In short, it runs like this:
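Differentiated human HepaRG cells in serum-free induction medium were exposed in duplicate for 48 h to eight concentrations, top 100 uM with half-log dilutions, in 0.5% DMSO. Transcript levels came from qRT-PCR normalised to ACTB, GAPDH and POLR2A, fitted bidirectionally against DMSO.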

Read-out in assay [2]: Interleukin 6 (IL6), IL6 (gene 3569)
Briefly: LTEA_HepaRG_IL6: Life Technologies and Expression Analysis (LTEA) Assay for Interleukin 6 (IL6) using HepaRG (AID 2283509). In short, it runs like this: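 HepaRG cells exposed in duplicate for 48 h to eight half-log concentrations, top 100 uM, in 0.5% DMSO serum-free induction medium. mRNA measured by qRT-PCR, normalized to ACTB, GAPDH and POLR2A. Bidirectional fit versus DMSO.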

Read-out in assay [3]: Interleukin 6 Receptor (IL6R), IL6R (gene 3570)
Briefly: LTEA_HepaRG_IL6R: Life Technologies and Expression Analysis (LTEA) Assay for Interleukin 6 Receptor (IL6R) using HepaRG (AID 2283510). The procedure, abridged: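 Concentration-response in human liver HepaRG cells: eight concentrations from 100 uM downward by half-logs, 48 h exposure, 0.5% DMSO vehicle. IL6R mRNA change measured by qRT-PCR and fitted in both directions relative to vehicle.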

Read-out in assay [4]: Potassium channel subfamily K member 1 (KCNK1), KCNK1 (gene 3775)
The experiment in a line: LTEA_HepaRG_KCNK1: Life Technologies and Expression Analysis (LTEA) Assay for Potassium channel subfamily K member 1 (KCNK1) using HepaRG (AID 2283511). The procedure, abridged: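 Differentiated HepaRG cells, 48 h exposure in serum-free induction medium with 0.5% DMSO; 8 concentrations, half-log from 100 uM, duplicate. KCNK1 mRNA by qRT-PCR, normalized to ACTB, GAPDH, POLR2A; bidirectional fit vs DMSO.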

Read-out in assay [5]: Keratin 19 (KRT19), KRT19 (gene 3880)
Briefly: LTEA_HepaRG_KRT19: Life Technologies and Expression Analysis (LTEA) Assay for Keratin 19 (KRT19) using HepaRG (AID 2283512). The procedure, abridged: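 Differentiated human HepaRG cells, plated 48 h, were exposed in duplicate for 48 h in serum-free induction medium to eight half-log concentrations up to 100 uM in 0.5% DMSO. KRT19 mRNA was quantified by qRT-PCR, normalized to ACTB, GAPDH and POLR2A, and fitted bidirectionally versus DMSO.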

Read-out in assay [6]: JUN Transcription Factor, JUN (gene 3725)
Briefly: LTEA_HepaRG_JUN: Life Technologies and Expression Analysis (LTEA) Assay for JUN Transcription Factor using HepaRG (AID 2283513). The procedure, abridged: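 Human HepaRG liver cells receive test chemicals in 0.5% DMSO for 48 h across an eight-point range topping at 100 uM. Expression changes in JUN are scored in both directions against the DMSO vehicle.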

Read-out in assay [7]: Lipase C (LIPC), LIPC (gene 3990)
Briefly: LTEA_HepaRG_LIPC: Life Technologies and Expression Analysis (LTEA) Assay for Lipase C (LIPC) using HepaRG (AID 2283514). The procedure, abridged: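 HepaRG cells, 48 h after plating, treated in duplicate for 48 h in serum-free induction medium over 8 half-log concentrations from 100 uM, 0.5% DMSO. LIPC mRNA by TaqMan qRT-PCR normalized to ACTB/GAPDH/POLR2A; bidirectional fit versus DMSO.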

Read-out in assay [8]: Lipoprotein lipase (LPL), LPL (gene 4023)
The experiment in a line: LTEA_HepaRG_LPL: Life Technologies and Expression Analysis (LTEA) Assay for Lipoprotein lipase (LPL) using HepaRG (AID 2283515). The procedure, abridged:
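Differentiated HepaRG cells, plated 48 h, then exposed 48 h in serum-free induction medium to 8 concentrations (top 100 uM, half-log steps) in 0.5% DMSO, duplicate. LPL mRNA measured by qRT-PCR, normalized to ACTB, GAPDH and POLR2A.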

Read-out in assay [9]: MicroRNA 122 (MIR122), gene 406906
Briefly: LTEA_HepaRG_MIR122: Life Technologies and Expression Analysis (LTEA) Assay for MicroRNA 122 (MIR122) using HepaRG (AID 2283516). Also: the transcript read is the microRNA miR-122. The procedure, abridged: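 HepaRG, 48 h exposure, 8-pt half-log from 100 uM, 0.5% DMSO; TaqMan qRT-PCR; bidirectional fit vs DMSO.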

Read-out in assay [10]: matrix metalloproteinase-10 (MMP10), MMP10 (gene 4319)
Briefly: LTEA_HepaRG_MMP10: Life Technologies and Expression Analysis (LTEA) Assay for matrix metalloproteinase-10 (MMP10) using HepaRG (AID 2283517). In short, it runs like this:
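Differentiated HepaRG cells in serum-free induction medium exposed 48 h in duplicate to 8-point half-log series up to 100 uM in 0.5% DMSO. mRNA quantified by qRT-PCR, normalised to ACTB, GAPDH, POLR2A; bidirectional fit versus DMSO.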

Read-out in the next assay: MYC, MYC (gene 4609)
Briefly: LTEA_HepaRG_MYC: Life Technologies and Expression Analysis (LTEA) Assay for MYC using HepaRG (AID 2283518). In short, it runs like this:
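Differentiated human HepaRG cells, plated 48 h then switched to serum-free induction medium, were exposed in duplicate for 48 h to 8-point half-log series up to 100 uM in 0.5% DMSO. MYC mRNA measured by qRT-PCR, normalized to ACTB/GAPDH/POLR2A.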

Read-out in assay [11]: matrix metalloproteinase-3 (MMP3), MMP3 (gene 4314)
The experiment in a line: LTEA_HepaRG_MMP3: Life Technologies and Expression Analysis (LTEA) Assay for matrix metalloproteinase-3 (MMP3) using HepaRG (AID 2283519). In short, it runs like this: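 HepaRG cells (~100,000/well) in serum-free induction medium were dosed in duplicate for 48 h with an 8-point half-log series from 100 uM, 0.5% DMSO. MMP3 mRNA was quantified by Fluidigm TaqMan qRT-PCR, normalized to three housekeeping genes.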

Read-out in assay [12]: Paternally Expressed 10 (PEG10), PEG10 (gene 23089)
Briefly: LTEA_HepaRG_PEG10: Life Technologies and Expression Analysis (LTEA) Assay for Paternally Expressed 10 (PEG10) using HepaRG (AID 2283520).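 As to AC50: PEG10 transcript by qRT-PCR normalised to ACTB GAPDH and POLR2A.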 In short, it runs like this:
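Chemicals tested on HepaRG cells for 48 h, highest concentration 100 uM. PEG10 expression assessed by qRT-PCR relative to DMSO control.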

Read-out in assay [13]: Protein phosphatase 2A (PPP2R4), PTPA (gene 5524)
Briefly: LTEA_HepaRG_PPP2R4: Life Technologies and Expression Analysis (LTEA) Assay for Protein phosphatase 2A (PPP2R4) using HepaRG (AID 2283522). In short, it runs like this: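 Gene-expression endpoint in HepaRG hepatic cells: 48 h treatment across eight half-log concentrations up to 100 uM in 0.5% DMSO. PPP2R4 mRNA by qRT-PCR, normalized to three endogenous control genes.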

Read-out in assay [14]: Phosphatase and tensin (PTEN), PTEN (gene 5728)
Briefly: LTEA_HepaRG_PTEN: Life Technologies and Expression Analysis (LTEA) Assay for Phosphatase and tensin (PTEN) using HepaRG (AID 2283523). In short, it runs like this:
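HepaRG cells, 48 h after plating, exposed in duplicate for 48 h in serum-free induction medium to 8 half-log concentrations up to 100 uM (0.5% DMSO). PTEN mRNA by qRT-PCR, normalized to ACTB, GAPDH, POLR2A; bidirectional fit versus DMSO.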

Read-out in assay [15]: solute carrier (SLC22A1), SLC22A1 (gene 6580)
The experiment in a line: LTEA_HepaRG_SLC22A1: Life Technologies and Expression Analysis (LTEA) Assay for solute carrier (SLC22A1) using HepaRG (AID 2283524). The procedure, abridged: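 Differentiated human HepaRG cells in serum-free induction medium, exposed 48 h in duplicate to 8-point half-log series from 100 µM top in 0.5% DMSO. SLC22A1 mRNA by TaqMan qRT-PCR normalized to ACTB, GAPDH, POLR2A; bidirectional fit versus DMSO.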

Read-out in assay [16]: Pyruvate Dehydrogenase Kinase 4 (PDK4), PDK4 (gene 5166)
The experiment in a line: LTEA_HepaRG_PDK4: Life Technologies and Expression Analysis (LTEA) Assay for Pyruvate Dehydrogenase Kinase 4 (PDK4) using HepaRG (AID 2283525). The procedure, abridged: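 HepaRG cells plated 48 h, then switched to serum-free induction medium and exposed in duplicate for 48 h to 8 half-log concentrations from 100 uM in 0.5% DMSO. PDK4 mRNA measured by qRT-PCR, normalized to ACTB, GAPDH and POLR2A; bidirectional fit versus DMSO.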

Read-out in assay [17]: NAD(P)H dehydrogenase [quinone] 1 (NQO1), NQO1 (gene 1728)
The experiment in a line: LTEA_HepaRG_NQO1: Life Technologies and Expression Analysis (LTEA) Assay for NAD(P)H dehydrogenase [quinone] 1 (NQO1) using HepaRG (AID 2283526). The procedure, abridged:
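Human HepaRG hepatic cells received chemicals for 48 h in serum-free induction medium with 0.5% DMSO, up to 100 uM. Expression was assessed by TaqMan qRT-PCR against housekeeping controls and fitted bidirectionally against DMSO.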

Read-out in assay [18]: Nuclear factor NF-kappa-B p105 subunit (Homo sapiens) (UniProt P19838)
Briefly: LTEA_HepaRG_NFKB1: Life Technologies and Expression Analysis (LTEA) Assay for Nuclear Factor Kappa B Subunit 1 (NFKB1) using HepaRG (AID 2283521).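 Also: TaqMan qRT-PCR transcript normalised to ACTB GAPDH and POLR2A housekeeping genes.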 The procedure, abridged:
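Differentiated human HepaRG cells were exposed for 48 h in serum-free induction medium to eight concentrations (top 100 uM, half-log steps, 0.5% DMSO), in duplicate. NFKB1 mRNA was measured by TaqMan qRT-PCR, normalized to ACTB/GAPDH/POLR2A, and fitted bidirectionally against DMSO.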

Read-out in assay [19]: Nuclear factor erythroid 2-related factor 2 (Homo sapiens) (UniProt Q16236)
The experiment in a line: LTEA_HepaRG_NFE2L2: Life Technologies and Expression Analysis (LTEA) Assay for Nuclear factor erythroid 2-related factor 2 (NFE2L2) Transcription Factor using HepaRG (AID 2283527).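 Also: TaqMan qRT-PCR transcript level normalised to ACTB GAPDH and POLR2A housekeeping genes.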 In short, it runs like this: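 Differentiated human HepaRG cells, serum-free induction medium, exposed 48 h in duplicate to eight half-log concentrations up to 100 uM in 0.5% DMSO. NFE2L2 mRNA by Fluidigm TaqMan qRT-PCR, normalised to ACTB, GAPDH, POLR2A; bidirectional change versus DMSO.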

The source made the active and inactive calls. The calls were made as follows: active = hit-call score of the fitted dose curve at least 0.9, where 1 is the maximum; inactive = score below 0.9.

Nuclear factor NF-kappa-B p105 subunit (Homo sapiens), sequence (P19838 whole entry, looked up): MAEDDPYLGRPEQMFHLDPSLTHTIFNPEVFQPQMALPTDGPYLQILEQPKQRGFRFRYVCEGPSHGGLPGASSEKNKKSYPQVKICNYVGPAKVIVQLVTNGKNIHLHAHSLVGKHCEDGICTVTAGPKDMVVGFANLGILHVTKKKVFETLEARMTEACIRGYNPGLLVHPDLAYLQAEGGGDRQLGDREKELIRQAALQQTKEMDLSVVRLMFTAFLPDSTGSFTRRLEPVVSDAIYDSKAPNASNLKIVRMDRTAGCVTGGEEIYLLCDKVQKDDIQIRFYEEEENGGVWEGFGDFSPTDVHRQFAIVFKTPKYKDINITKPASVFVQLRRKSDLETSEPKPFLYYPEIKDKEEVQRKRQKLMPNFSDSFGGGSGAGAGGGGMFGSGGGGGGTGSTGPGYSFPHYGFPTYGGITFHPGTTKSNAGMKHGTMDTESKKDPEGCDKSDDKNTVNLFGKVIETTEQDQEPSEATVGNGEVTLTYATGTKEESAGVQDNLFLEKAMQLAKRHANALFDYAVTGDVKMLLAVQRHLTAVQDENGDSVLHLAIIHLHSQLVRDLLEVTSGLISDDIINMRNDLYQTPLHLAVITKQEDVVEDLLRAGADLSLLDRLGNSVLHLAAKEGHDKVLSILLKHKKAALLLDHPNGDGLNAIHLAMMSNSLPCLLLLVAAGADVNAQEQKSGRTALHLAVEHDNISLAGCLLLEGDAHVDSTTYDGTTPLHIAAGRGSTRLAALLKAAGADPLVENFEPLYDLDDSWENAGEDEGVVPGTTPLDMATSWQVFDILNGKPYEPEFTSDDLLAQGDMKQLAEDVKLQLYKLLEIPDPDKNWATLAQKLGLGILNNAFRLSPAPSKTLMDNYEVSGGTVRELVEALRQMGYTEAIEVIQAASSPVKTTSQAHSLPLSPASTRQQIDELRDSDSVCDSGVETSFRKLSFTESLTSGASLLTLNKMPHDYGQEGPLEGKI
Nuclear factor erythroid 2-related factor 2 (Homo sapiens), sequence (Q16236 whole entry, looked up): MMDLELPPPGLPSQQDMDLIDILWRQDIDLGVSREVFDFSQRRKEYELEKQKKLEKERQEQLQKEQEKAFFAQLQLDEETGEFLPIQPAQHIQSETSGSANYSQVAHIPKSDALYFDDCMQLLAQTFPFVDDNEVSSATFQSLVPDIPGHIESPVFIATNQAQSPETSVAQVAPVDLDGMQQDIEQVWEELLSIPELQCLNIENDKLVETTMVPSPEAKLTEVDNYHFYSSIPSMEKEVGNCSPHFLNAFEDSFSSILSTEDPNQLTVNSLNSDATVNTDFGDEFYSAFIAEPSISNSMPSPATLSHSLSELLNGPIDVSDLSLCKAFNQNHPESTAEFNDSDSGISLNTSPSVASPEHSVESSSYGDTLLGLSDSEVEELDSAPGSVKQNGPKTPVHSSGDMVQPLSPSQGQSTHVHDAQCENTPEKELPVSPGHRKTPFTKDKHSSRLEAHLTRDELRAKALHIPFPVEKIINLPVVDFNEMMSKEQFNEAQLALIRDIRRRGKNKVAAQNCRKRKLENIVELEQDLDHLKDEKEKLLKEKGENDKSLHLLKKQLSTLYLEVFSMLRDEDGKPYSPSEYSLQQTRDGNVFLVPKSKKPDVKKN

On to `N#Cc1ccc(N(CC(N)=O)CC(F)(F)F)cc1C(F)(F)F`, for which the call in [1], in assay [2], in [3], in assay [4], in assay [5] and in assay [6] was inactive. The outcome in [7] is “inactive”; in assay [8] it was “inactive”; in [9], “inactive”; in assay [10], “inactive”; with MYC, MYC (gene 4609) it was “inactive”; in [11] it was “inactive”. Moreover, the compound was classed as inactive in assay [13], in assay [14], in assay [15], in assay [16] and in [17]. Moreover, the AC50 – broadly, the concentration giving half of the maximal activity seen – in assay [12] is 10.5 µM (active).
Regarding `CCOC(=O)C(O)(c1ccc(Cl)cc1)c1ccc(Cl)cc1`, the result in [1], in [2], in assay [3], in assay [4], in assay [5] and in assay [6] was inactive. Also, the outcome is “inactive” in assay [7]; “inactive” in [9]; “inactive” in [10]; “inactive” in the assay with MYC, MYC (gene 4609); “inactive” in assay [11]; “inactive” in assay [12]. The call in assay [18], in assay [13], in assay [14], in assay [15], in assay [17] and in assay [19] was inactive. The AC50 in assay [8] was 9.14 µM (active); in [16] it was 36.2 µM (active).
As for `Clc1ccc(C(Cl)(Cl)Cl)cc1`, the compound was classed as inactive in assay [1], in assay [2], in assay [3], in assay [4], in assay [5] and in assay [6]. Moreover, the outcome in assay [7] is “inactive”; in [8] it was “inactive”; in assay [9], “inactive”; in assay [10], “inactive”; in the assay with MYC, MYC (gene 4609), “inactive”; in [11], “inactive”. Besides, the compound was classed as inactive in [12], in assay [13], in assay [14], in assay [15], in assay [16] and in assay [17].

(Values after PubChem BioAssay (EPA / NIEHS).)
